Reference: PubChem BioAssay (NCATS)
Records with an inconclusive call do not appear. Where a call stands in place of a potency, no number is given. Activity calls are given as the source filed them. Unless noted, calls follow the shape of the dose curve; as a rule, active = well fitted curve in the direction sought with a large enough effect; inconclusive = small, poorly fitted or top-dose-only effect, or another doubt; inactive = no such curve, though single readings can be large; an effect the other way counts as inactive or inconclusive.

How the values were obtained:
[1] = qHTS for Inhibitors of the Functional Ribonucleoprotein Complex (vRNP) of Lassa (LASV) Arenavirus: LASV Primary Screen - GLuc reporter signal (AID 1347082; calls by dose curve; tested in HEK293 reporter line; also: nearly all actives have a fitted effect of over 60% in size)
[2] = qHTS for Inhibitors of the Functional Ribonucleoprotein Complex (vRNP) of Lassa (LASV) Arenavirus: Viability assay - alamar blue signal for LASV Primary Screen (AID 1347083; calls by dose curve; tested in HEK293 reporter line; also: nearly all actives have a fitted effect of over 80% in size)
[3] = qHTS for Inhibitors of the Functional Ribonucleoprotein Complex (vRNP) of Lymphocytic Choriomeningitis Arenaviruses (LCMV): Viability assay - alamar blue signal for LCMV Primary Screen (AID 1347085; calls by dose curve; tested in HEK293 reporter line; also: nearly all actives have a fitted effect of over 80% in size)
[4] = molecular target: Nucleoprotein (Lymphocytic choriomeningitis virus (strain Armstrong)) (UniProt P09992); experiment: qHTS for Inhibitors of the Functional Ribonucleoprotein Complex (vRNP) of Lymphocytic Choriomeningitis Arenaviruses (LCMV): LCMV Primary Screen - GLuc reporter signal (AID 1347086; calls by dose curve; also: nearly all actives have a fitted effect of over 70% in size)
[5] = qHTS of pediatric cancer cell lines to identify multiple opportunities for drug repurposing: Primary screen for A673 cells (AID 1347092); also: nearly all actives have a fitted effect of over 45% in size
Summary of the method: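 Cells are plated, rested 5 h, dosed by pintool, incubated 48 h, then lysed with CellTiter-Glo and read by luminescence. DMSO is the neutral control; bortezomib at 2.3 uM final is the positive control.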

[6] = qHTS of pediatric cancer cell lines to identify multiple opportunities for drug repurposing: Primary screen for DAOY cells (AID 1347090); also: nearly all actives have a fitted effect of over 55% in size
Summary of the method: (§1)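 Cell viability, CellTiter-Glo luminescence; 500-1,000 cells/well, 8- or 11-point titration, 48 h compound exposure at 37 degrees C, 5% CO2. Controls: DMSO neutral, bortezomib 2.3 µM final as positive.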

[7] = qHTS of pediatric cancer cell lines to identify multiple opportunities for drug repurposing: Primary screen for SK-N-MC cells (AID 1347093)
Summary of the method: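 Metabolically active cells were quantified by ATP-dependent luminescence (CellTiter-Glo, 15 min at room temperature) following 48 h treatment. Cells had been plated at 500-1,000 per well and settled for 5 h beforehand.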

[8] = qHTS of pediatric cancer cell lines to identify multiple opportunities for drug repurposing: Primary screen for SJ-GBM2 cells (AID 1347091)
Summary of the method: as §1
Potency is read from the fitted curve at half-maximal effect.

Sequence of Nucleoprotein (Lymphocytic choriomeningitis virus (strain Armstrong)) (P09992 whole entry, looked up): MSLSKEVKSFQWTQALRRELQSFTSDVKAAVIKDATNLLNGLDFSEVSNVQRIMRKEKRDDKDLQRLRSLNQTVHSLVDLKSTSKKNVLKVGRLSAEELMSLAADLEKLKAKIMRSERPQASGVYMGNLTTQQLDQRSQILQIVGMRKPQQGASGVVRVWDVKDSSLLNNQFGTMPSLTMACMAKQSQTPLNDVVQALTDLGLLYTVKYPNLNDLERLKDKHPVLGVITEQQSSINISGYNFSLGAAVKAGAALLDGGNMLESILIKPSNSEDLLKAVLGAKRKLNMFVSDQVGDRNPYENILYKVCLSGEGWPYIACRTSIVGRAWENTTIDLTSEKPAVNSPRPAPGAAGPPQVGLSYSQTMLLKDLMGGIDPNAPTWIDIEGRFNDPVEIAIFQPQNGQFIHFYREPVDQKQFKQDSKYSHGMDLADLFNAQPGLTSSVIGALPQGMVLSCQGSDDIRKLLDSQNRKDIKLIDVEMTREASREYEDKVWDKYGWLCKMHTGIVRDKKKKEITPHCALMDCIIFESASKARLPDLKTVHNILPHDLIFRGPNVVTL

Row | SMILES | Potency [1] | Potency [2] | Potency [3] | Potency [4] | Potency [5] | Potency [6] | Potency [7] | Potency [8]
1 | Clc1ccc(COC(Cn2ccnc2)c2ccc(Cl)cc2Cl)cc1 (centres undefined) | inactive | inactive | inactive | inactive | 23.5 µM (active) | – | – | –
2 | CN1CCC[C@@H]1CCO[C@](C)(c1ccccc1)c1ccc(Cl)cc1 | inactive | – | inactive | – | – | – | – | –
3 | Cc1ccc(NC(=O)c2ccc(CN3CCN(C)CC3)cc2)cc1Nc1nccc(-c2cccnc2)n1 | inactive | – | inactive | – | – | – | – | –
4 | C[C@]12C/C(=C/O)C(=O)C[C@@H]1CC[C@@H]1[C@@H]2CC[C@@]2(C)[C@H]1CC[C@]2(C)O | inactive | inactive | inactive | inactive | – | inactive | 23.7 µM (active) | –
5 | O=C1c2cccc3c2[C@H](CCC3)CN1[C@@H]1CN2CCC1CC2 | inactive | – | inactive | inactive | – | – | – | –
6 | Cn1cnc([N+](=O)[O-])c1Sc1ncnc2nc[nH]c12 | inactive | 50.1 µM (active) | – | inactive | – | – | – | –
7 | C#Cc1cccc(Nc2ncnc3cc(OCCOC)c(OCCOC)cc23)c1 | inactive | 7.69 µM (active) | – | inactive | – | – | – | –
8 | CO[C@]12CC[C@@]3(C[C@@H]1[C@](C)(O)C(C)(C)C)[C@@H]1Cc4ccc(O)c5c4[C@@]3(CCN1CC1CC1)[C@H]2O5 | inactive | inactive | – | – | 48.1 µM (active) | – | 30.3 µM (active) | –
9 | CC[N+]1(C)CCCC(OC(=O)C(O)(c2ccccc2)c2ccccc2)C1 (centres undefined) | inactive | inactive | inactive | inactive | inactive | inactive | inactive | inactive
10 | CCC(COC(=O)c1cc(OC)c(OC)c(OC)c1)(c1ccccc1)N(C)C (centres undefined) | inactive | inactive | inactive | inactive | inactive | inactive | inactive | –
11 | CC(S)C(=O)NCC(=O)O (centres undefined) | inactive | – | inactive | inactive | – | – | – | –
12 | Cc1cc(SCc2sc(-c3ccc(C(F)(F)F)c(F)c3)nc2C)ccc1OCC(=O)O | inactive | inactive | inactive | inactive | inactive | inactive | – | –
13 | CCN(CC)C(=O)N[C@@H]1C=C2c3cccc4[nH]cc(c34)C[C@@H]2N(C)C1 | inactive | inactive | – | inactive | inactive | inactive | inactive | inactive
14 | CC1(CN2CCC(n3c(=O)[nH]c4ccccc43)CC2)OCc2ccccc2-n2cccc21 (centres undefined) | inactive | – | inactive | inactive | – | – | – | –
15 | CN1CCN(C(=O)O[C@H]2c3nccnc3C(=O)N2c2ccc(Cl)cn2)CC1 | inactive | inactive | inactive | inactive | inactive | inactive | inactive | inactive
16 | Oc1cc(Cl)ccc1Oc1ccc(Cl)cc1Cl | inactive | inactive | inactive | inactive | 39.4 µM (active) | 49.5 µM (active) | 27.9 µM (active) | 4.42 µM (active)
17 | CN(C)[C@@H]1C(=O)C(C(N)=O)=C(O)[C@@]2(O)C(=O)C3=C(O)c4c(O)cccc4[C@@](C)(O)[C@H]3C[C@@H]12 | inactive | inactive | inactive | inactive | inactive | inactive | inactive | inactive
18 | CN(Cc1cnc2nc(N)nc(N)c2n1)c1ccc(C(=O)N[C@@H](CCC(=O)O)C(=O)O)cc1 | inactive | – | inactive | inactive | – | – | – | –
19 | CNC(=O)c1cc(Oc2ccc(NC(=O)Nc3ccc(Cl)c(C(F)(F)F)c3)cc2)ccn1 | 38.5 µM (active) | – | 17.2 µM (active) | – | – | – | – | –
20 | Nc1ncn([C@@H]2O[C@H](CO)[C@@H](O)[C@H]2O)c(=O)n1 | inactive | – | inactive | – | – | – | – | –
21 | CC[C@H](C)C(=O)O[C@H]1C[C@@H](C)C=C2C=C[C@H](C)[C@H](CC[C@@H]3C[C@@H](O)CC(=O)O3)[C@H]21 | inactive | inactive | – | inactive | – | – | – | –
22 | CC(C)c1c(C(=O)Nc2ccccc2)c(-c2ccccc2)c(-c2ccc(F)cc2)n1CC[C@@H](O)C[C@@H](O)CC(=O)O | inactive | inactive | – | inactive | – | – | – | –
23 | CC1(C)O[C@@H]2[C@@H](CO[C@@]3(COS(N)(=O)=O)OC(C)(C)O[C@@H]23)O1 | inactive | – | inactive | inactive | – | – | – | –
24 | CCc1c2c(nc3ccc(OC(=O)N4CCC(N5CCCCC5)CC4)cc13)-c1cc3c(c(=O)n1C2)COC(=O)[C@]3(O)CC | – | 4.32 µM (active) | – | 27.3 µM (active) | – | – | – | –
